Consider 13 sequences from PMC5700166.

Assay in all cases: protein-binding microarray (PBM); PBM: ~300 nM protein, 6 mM HEPES pH 7.8, 80 mM KCl, 0.5 mM EDTA, 0.5 mM EGTA, 6% glycerol, 35 ng/ul poly-dIdC, 1% milk, 1 h, room temperature; Ap Aiptasia and Nv Nematostella (sea anemones) / Co Capsaspora / Aq Amphimedon (sponge) / Dm Drosophila / Hu human; RHD is the Rel homology domain; high values mean tight binding
What all share (settings): dsDNA, one strand shown

In one test the target is T1, GST-Ap-NF-kB RHD (Exaiptasia pallida (Aiptasia), UniProt A0A913YAJ5 2-422).
T1 sequence: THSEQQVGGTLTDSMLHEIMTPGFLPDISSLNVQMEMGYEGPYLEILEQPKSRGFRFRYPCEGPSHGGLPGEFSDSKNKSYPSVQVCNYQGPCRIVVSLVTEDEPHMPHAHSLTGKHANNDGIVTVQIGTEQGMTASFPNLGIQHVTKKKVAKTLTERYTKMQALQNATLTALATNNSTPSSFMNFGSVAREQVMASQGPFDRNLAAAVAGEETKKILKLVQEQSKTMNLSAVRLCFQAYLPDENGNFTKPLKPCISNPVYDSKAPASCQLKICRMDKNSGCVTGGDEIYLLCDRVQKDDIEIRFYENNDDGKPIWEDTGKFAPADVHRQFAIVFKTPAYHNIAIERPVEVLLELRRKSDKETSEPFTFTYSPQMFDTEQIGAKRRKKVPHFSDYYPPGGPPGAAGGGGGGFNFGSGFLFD

Test [1] addresses T2, GST-Nv-NF-kB (Cys allele) (Nematostella vectensis, UniProt E5G601 2-411).
T2 sequence: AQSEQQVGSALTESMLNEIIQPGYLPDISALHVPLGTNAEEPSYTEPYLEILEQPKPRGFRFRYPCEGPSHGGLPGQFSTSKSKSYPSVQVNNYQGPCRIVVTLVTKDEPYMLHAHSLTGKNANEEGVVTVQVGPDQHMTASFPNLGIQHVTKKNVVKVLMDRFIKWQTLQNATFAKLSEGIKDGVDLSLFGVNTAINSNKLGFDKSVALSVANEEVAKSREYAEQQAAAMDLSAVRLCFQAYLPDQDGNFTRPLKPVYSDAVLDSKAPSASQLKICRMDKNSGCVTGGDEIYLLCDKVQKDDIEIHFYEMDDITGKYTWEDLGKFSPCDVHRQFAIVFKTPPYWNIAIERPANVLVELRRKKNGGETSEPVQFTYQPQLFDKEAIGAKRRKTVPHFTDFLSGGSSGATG

A further test addresses T3, GST-Co-NF-kB (Capsaspora owczarzaki, UniProt F1ARL5 200-546).
T3 sequence: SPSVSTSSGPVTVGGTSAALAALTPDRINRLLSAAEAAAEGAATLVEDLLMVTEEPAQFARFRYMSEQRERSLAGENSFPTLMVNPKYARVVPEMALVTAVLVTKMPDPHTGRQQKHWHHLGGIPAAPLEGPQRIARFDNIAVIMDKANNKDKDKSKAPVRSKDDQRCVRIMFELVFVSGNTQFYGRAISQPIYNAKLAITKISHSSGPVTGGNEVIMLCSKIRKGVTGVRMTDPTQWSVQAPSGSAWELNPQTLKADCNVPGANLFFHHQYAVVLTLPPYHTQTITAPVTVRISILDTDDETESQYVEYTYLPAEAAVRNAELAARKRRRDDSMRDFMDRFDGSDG

Another test has as its target T4, GST-Dm-Relish (Drosophila melanogaster, UniProt Q94527 99-473).
T4 sequence: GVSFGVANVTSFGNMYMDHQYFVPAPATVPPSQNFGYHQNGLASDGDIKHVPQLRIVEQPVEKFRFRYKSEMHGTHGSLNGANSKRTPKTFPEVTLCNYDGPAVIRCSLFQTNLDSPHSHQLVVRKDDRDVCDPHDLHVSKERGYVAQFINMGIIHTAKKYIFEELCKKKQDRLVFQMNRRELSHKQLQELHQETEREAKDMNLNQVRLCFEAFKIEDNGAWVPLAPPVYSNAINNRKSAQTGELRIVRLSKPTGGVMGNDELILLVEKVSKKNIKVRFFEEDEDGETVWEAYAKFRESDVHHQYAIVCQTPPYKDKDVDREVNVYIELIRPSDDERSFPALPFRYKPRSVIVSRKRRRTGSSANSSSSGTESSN

A further test has as its target T5, GST-Aq-NF-kB (Amphimedon queenslandica, UniProt A9Y5G7 2-389).
T5 sequence: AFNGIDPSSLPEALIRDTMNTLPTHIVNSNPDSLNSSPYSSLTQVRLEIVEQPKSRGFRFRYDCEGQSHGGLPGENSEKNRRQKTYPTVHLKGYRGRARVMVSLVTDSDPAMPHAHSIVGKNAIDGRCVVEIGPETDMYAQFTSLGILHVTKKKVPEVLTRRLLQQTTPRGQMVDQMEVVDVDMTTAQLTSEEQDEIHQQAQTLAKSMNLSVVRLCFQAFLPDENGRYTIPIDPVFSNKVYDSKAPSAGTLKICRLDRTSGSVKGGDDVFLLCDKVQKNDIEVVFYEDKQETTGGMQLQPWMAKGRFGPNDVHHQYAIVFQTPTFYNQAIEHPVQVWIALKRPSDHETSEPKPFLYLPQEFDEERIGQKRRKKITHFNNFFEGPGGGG

A further test addresses GST-Hu-p50 (Homo sapiens, UniProt P19838 7-356).

Chain of GST-Hu-p50 (P19838 7-356): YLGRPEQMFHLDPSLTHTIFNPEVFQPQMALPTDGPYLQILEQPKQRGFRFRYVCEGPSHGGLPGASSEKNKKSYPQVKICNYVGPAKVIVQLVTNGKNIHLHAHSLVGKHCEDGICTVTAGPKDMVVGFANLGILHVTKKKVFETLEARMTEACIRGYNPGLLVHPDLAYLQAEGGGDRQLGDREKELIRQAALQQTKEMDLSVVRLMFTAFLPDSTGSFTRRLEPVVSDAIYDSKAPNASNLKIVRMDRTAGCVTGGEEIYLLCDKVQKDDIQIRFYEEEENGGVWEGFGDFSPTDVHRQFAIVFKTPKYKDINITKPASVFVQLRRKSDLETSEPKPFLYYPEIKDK

In the case of “CCGATTAACATCACAAATACCCCTGATGTTAATCGGGTCTTGATTCGCTTGACGCTGCTG”, the binding signal with GST-Ap-NF-kB RHD was 5.46 z-score; in test [1] it was 4.42 z-score; with GST-Co-NF-kB, 4.04 z-score; with GST-Dm-Relish, 3.75 z-score; with GST-Aq-NF-kB, 4.3 z-score; in the test with GST-Hu-p50, 5.3 z-score.
As to “CCGATTAACATCAGGAACCCCCCTGATGTTAATCGGGTCTTGATTCGCTTGACGCTGCTG”, the binding signal was 8.98 z-score in the test with GST-Ap-NF-kB RHD; 6.2 z-score in test [1]; 3.38 z-score in the test with GST-Co-NF-kB; 9.74 z-score with GST-Dm-Relish; 7.32 z-score with GST-Aq-NF-kB; 5.86 z-score with GST-Hu-p50.
As for “CCGATTAACATCAGAAATACCCATGATGTTAATCGGGTCTTGATTCGCTTGACGCTGCTG”, the binding signal with GST-Ap-NF-kB RHD came to 4.24 z-score; in test [1], 5.32 z-score; in the test with GST-Co-NF-kB it was 1.74 z-score; in the test with GST-Dm-Relish it was 3 z-score; with GST-Aq-NF-kB, 4.73 z-score; with GST-Hu-p50, 5.12 z-score.
Take “CCGATTAACATCAAGGAATTCCCTGATGTTAATCGGGTCTTGATTCGCTTGACGCTGCTG”: the binding signal in the test with GST-Ap-NF-kB RHD worked out at 6.83 z-score; in test [1], 7.7 z-score; in the test with GST-Co-NF-kB, 4.22 z-score; in the test with GST-Dm-Relish, 8.03 z-score; with GST-Aq-NF-kB, 8.14 z-score; with GST-Hu-p50, 5.07 z-score.
Regarding “CCGATTAACATCAAATTCCCTTATGATGTTAATCGGGTCTTGATTCGCTTGACGCTGCTG”, the binding signal with GST-Ap-NF-kB RHD is 3.4 z-score; in test [1], 5.97 z-score; in the test with GST-Co-NF-kB, 2.16 z-score; with GST-Dm-Relish, 3.37 z-score; in the test with GST-Aq-NF-kB, 5.01 z-score; in the test with GST-Hu-p50, 4.42 z-score.
For the sequence “CCGATTAACATCAAGGAGTCCCCTGATGTTAATCGGGTCTTGATTCGCTTGACGCTGCTG”, the binding signal in the test with GST-Ap-NF-kB RHD is 7.69 z-score; in test [1], 5.61 z-score; with GST-Co-NF-kB, 3.12 z-score; with GST-Dm-Relish, 8.59 z-score; with GST-Aq-NF-kB, 5.54 z-score; in the test with GST-Hu-p50 it was 5.86 z-score.
Turning to “CCGATTAACATCAAGAAAATCCCTGATGTTAATCGGGTCTTGATTCGCTTGACGCTGCTG”, the binding signal amounted to 5.56 z-score with GST-Ap-NF-kB RHD; 5.43 z-score in test [1]; 2.27 z-score with GST-Co-NF-kB; 6.64 z-score with GST-Dm-Relish; 5.58 z-score in the test with GST-Aq-NF-kB; 4.6 z-score in the test with GST-Hu-p50.
“CCGATTAACATCACCCCGCCCCCTGATGTTAATCGGGTCTTGATTCGCTTGACGCTGCTG”: the binding signal was 4.32 z-score with GST-Ap-NF-kB RHD; 3.28 z-score in test [1]; 3.91 z-score in the test with GST-Co-NF-kB; 4.16 z-score with GST-Dm-Relish; 4.28 z-score in the test with GST-Aq-NF-kB; 4.24 z-score with GST-Hu-p50.
With “CCGATTAACATCAGGGACTTTAATGATGTTAATCGGGTCTTGATTCGCTTGACGCTGCTG”, the binding signal with GST-Ap-NF-kB RHD was 4.47 z-score; in test [1], 5.92 z-score; with GST-Co-NF-kB, 1.03 z-score; in the test with GST-Dm-Relish, 5.04 z-score; with GST-Aq-NF-kB, 5.12 z-score; in the test with GST-Hu-p50 it was 5.02 z-score.
On to “CCGATTAACATCAGGCGTTCCCCTGATGTTAATCGGGTCTTGATTCGCTTGACGCTGCTG”, for which the binding signal with GST-Ap-NF-kB RHD amounted to 5.26 z-score; in test [1] it was 6.01 z-score; with GST-Co-NF-kB it was 3.98 z-score; in the test with GST-Dm-Relish, 6.34 z-score; with GST-Aq-NF-kB it was 5.53 z-score; in the test with GST-Hu-p50, 4.27 z-score.
For the sequence “CCGATTAACATCAGGGGGTGGAATGATGTTAATCGGGTCTTGATTCGCTTGACGCTGCTG”, the binding signal in the test with GST-Ap-NF-kB RHD came out at 3.47 z-score; in test [1] it was 3.19 z-score; in the test with GST-Co-NF-kB, 4.5 z-score; with GST-Dm-Relish, 2.66 z-score; with GST-Aq-NF-kB, 3.65 z-score; in the test with GST-Hu-p50, 4.42 z-score.
Regarding “CCGATTAACATCACATATCCCCCTGATGTTAATCGGGTCTTGATTCGCTTGACGCTGCTG”, the binding signal came to 6.5 z-score with GST-Ap-NF-kB RHD; 5.23 z-score in test [1]; 5.73 z-score with GST-Co-NF-kB; 3.26 z-score in the test with GST-Dm-Relish; 4.79 z-score with GST-Aq-NF-kB; 5.03 z-score with GST-Hu-p50.
On to “CCGATTAACATCACGGGAAGTACTGATGTTAATCGGGTCTTGATTCGCTTGACGCTGCTG”, for which the binding signal with GST-Ap-NF-kB RHD was found to be 1.21 z-score; in test [1], 1.43 z-score; with GST-Co-NF-kB, 1.57 z-score; in the test with GST-Dm-Relish it was 8.29 z-score; with GST-Aq-NF-kB it was 3.28 z-score; with GST-Hu-p50, 1.09 z-score.
